{"source": "PubChem BioAssay AID560", "about": "(The Scripps Research Institute Molecular Screening Center, 2006)", "note": "The whole screen tested about 65,000 compounds, of which about 980 (1.5%) were called active.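 The calls were made as follows: active = activation above the mean of all tested compounds plus 3 SD (cut at about 49% in these data); inactive = the rest.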 For the sample, actives were picked, then their nearest neighbours and some compounds at random."}
{"target": "Nuclear receptor ROR-alpha (Homo sapiens) (UniProt P35398)", "sequence (P35398 whole entry, looked up, the tested form may be a part)": "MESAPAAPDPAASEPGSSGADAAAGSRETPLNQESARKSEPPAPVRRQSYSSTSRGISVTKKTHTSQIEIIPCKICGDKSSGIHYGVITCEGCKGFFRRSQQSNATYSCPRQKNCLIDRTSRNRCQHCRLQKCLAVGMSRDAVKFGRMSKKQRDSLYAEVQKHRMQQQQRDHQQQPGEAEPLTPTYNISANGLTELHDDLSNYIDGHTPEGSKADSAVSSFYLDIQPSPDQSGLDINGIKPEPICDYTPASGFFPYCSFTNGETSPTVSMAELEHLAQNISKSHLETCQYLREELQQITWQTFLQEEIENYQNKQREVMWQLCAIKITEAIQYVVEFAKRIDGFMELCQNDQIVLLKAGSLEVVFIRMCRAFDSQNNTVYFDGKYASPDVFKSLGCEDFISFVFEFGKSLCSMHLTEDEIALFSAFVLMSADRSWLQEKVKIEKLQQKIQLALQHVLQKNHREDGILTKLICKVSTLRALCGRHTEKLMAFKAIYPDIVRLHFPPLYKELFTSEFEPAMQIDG", "assay": "RORA ligand-binding domain transcriptional activation – cell-based, luminescence, primary screen (AID 560);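 also: 0% = DMSO-treated RORA cells and 100% = added signal equal to DMSO minus mock-transfected cells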", "details": "CHO-K1 Gal4-RORA LBD luciferase reporter, at 10 µM, stronger effect = higher value, percent increase over mock-subtracted basal signal"}
{"smiles": "Cc1cccc(NC(=O)COc2ccccc2C)n1", "activation": "-18.4% (inactive)"}
{"smiles": "COC(=O)c1sc(NC(=O)c2ccc(OC)cc2OC)nc1C", "activation": "-38.1% (inactive)"}
{"smiles": "Oc1ccc(-c2csc(Nc3cccnc3)n2)cc1", "activation": "5.9% (inactive)"}
{"smiles": "CC(=O)c1c(N)n(C)c(=O)n(C)c1=O", "activation": "-5.2% (inactive)"}
{"smiles": "C=CCn1c(=S)[nH]c2nc3c(cc2c1=O)COC(C)(C)C3", "activation": "-9.2% (inactive)"}
{"smiles": "Cc1cccc(NC(=O)c2ccccc2NC(=O)C(C)(C)C)n1", "activation": "17.7% (inactive)"}
{"smiles": "CCOc1cc(C(=O)Nc2ncccn2)cc(OCC)c1OCC", "activation": "-3.1% (inactive)"}
{"smiles": "CCN1C(=O)c2cccc3c(N)ccc1c23", "activation": "-26% (inactive)"}
{"smiles": "CCn1cc(NC(=O)Nc2ccc(OC)c(OC)c2)c(C(N)=O)n1", "activation": "4.9% (inactive)"}
{"smiles": "COc1ccc(-c2noc(-c3cccc(OC)c3OC)n2)cc1OC", "activation": "89.8% (active)"}
{"smiles": "CC(NC(=O)COc1ccccc1)C(=O)NC1=NCCS1", "note": "(stereo unspecified)", "activation": "-14.4% (inactive)"}
{"smiles": "Cn1c(=NC(=O)c2ccco2)sc2cccc(F)c21", "activation": "61.5% (active)"}
{"smiles": "O=C(CSc1nnc(-c2cnccn2)n1Cc1ccco1)c1ccc(Cl)c(Cl)c1", "activation": "1.4% (inactive)"}
{"smiles": "CC(Cc1cccs1)NC(=O)NC1CCCCC1", "note": "(stereo unspecified)", "activation": "31.7% (inactive)"}
{"smiles": "CCN(C(=O)CSc1ncn[nH]1)c1cccc2ccccc12", "activation": "-6.5% (inactive)"}
{"smiles": "COc1ccc(C(=O)Nc2ccc3c(c2)OCO3)cc1OC", "activation": "69.8% (active)"}
{"smiles": "O=C(Nc1ncccn1)c1cccs1", "activation": "-6.7% (inactive)"}
{"smiles": "CCCCSc1nnc(-c2ccc(C)cc2)o1", "activation": "23.4% (inactive)"}
{"smiles": "CC(=O)CSc1nnc(CSc2ncccn2)n1C1CCCCC1", "activation": "-9.7% (inactive)"}
{"smiles": "CC(=NCC1CCCO1)c1c(O)[nH]c(=O)[nH]c1=O", "note": "(stereo unspecified)", "activation": "2.9% (inactive)"}
{"smiles": "CC1CCc2sc3nc(N4CCN(CCO)CC4)n4ncnc4c3c2C1", "note": "(stereo unspecified)", "activation": "12.3% (inactive)"}
{"smiles": "CCOC(=O)c1c(C)c(C(=O)NCCc2ccc(S(N)(=O)=O)cc2)c(C)n1CC", "activation": "17.3% (inactive)"}
{"smiles": "CCCC(=O)N=c1sc2cccc(F)c2n1C", "activation": "5.7% (inactive)"}
{"smiles": "CC1CCN(c2oc(-c3ccccc3F)nc2C#N)CC1", "activation": "29% (inactive)"}
{"smiles": "COc1cc(-c2nc(-c3ccncc3)no2)cc(OC)c1OC", "activation": "5.3% (inactive)"}
{"smiles": "CCC(=O)NC(=Nc1nc2ccccc2s1)NC(=O)CC", "activation": "48.7% (active)"}
{"smiles": "O=C(NC1=NCCS1)c1ccc(Cl)s1", "activation": "80.1% (active)"}
{"smiles": "COc1ccc(-n2ncc3c(N4CCc5ccccc54)ncnc32)cc1", "activation": "50.3% (active)"}
{"smiles": "O=C(NCCCNC(=O)NC1CCCCC1)NC1CCCCC1", "activation": "-10.6% (inactive)"}
{"smiles": "COC(=O)c1ccc(NC(=O)c2ccco2)cc1", "activation": "77.4% (active)"}
{"smiles": "O=C(c1cc(-c2ccccc2O)on1)N1CCCC1", "activation": "18.2% (inactive)"}
{"smiles": "O=C(CSc1nnc(-c2cccs2)n1-c1ccccc1)NCc1ccco1", "activation": "11.1% (inactive)"}
{"smiles": "CCOc1ccc(Nc2oc(Cc3ccccc3)nc2C#N)cc1", "activation": "25.8% (inactive)"}
{"smiles": "Nc1ccc(-c2nnc(-c3ccc(-c4ccccc4)cc3)o2)cc1", "activation": "60.7% (active)"}
{"smiles": "CCS(=O)(=O)n1nc(-c2ccc(OC)cc2)nc1SC", "activation": "52.4% (active)"}
{"smiles": "Cc1noc(C)c1C(=O)Nc1ccccn1", "activation": "-8.4% (inactive)"}
{"smiles": "Cn1c(=O)c(C(=O)Nc2ncccn2)c(O)c2ccccc21", "activation": "61% (active)"}
{"smiles": "Cc1ccc(OCC(=O)Nc2ccc(-c3nnc(-c4ccco4)o3)cc2)cc1", "activation": "20.8% (inactive)"}
{"smiles": "CCOc1cc(S(=O)(=O)NCc2ccc3c(c2)OCO3)ccc1F", "activation": "-24.1% (inactive)"}
{"smiles": "Cc1cc(C)c2c(c1)cc(C)c1nnc(SCC(=O)Nc3cc(C)on3)n12", "activation": "44.5% (inactive)"}
{"smiles": "Cc1ccc(-n2c(SCC(=O)Nc3ccc4c(c3)OCO4)nnc2-c2ccoc2C)cc1", "activation": "-1.7% (inactive)"}
{"smiles": "O=C(Nc1ccon1)c1cccc(Cl)c1", "activation": "-2.3% (inactive)"}
{"smiles": "CCCCOc1ccc(NC(=O)CSCC(=O)OCC)cc1", "activation": "-11.3% (inactive)"}
{"smiles": "COC(=O)C1=C(C)Nc2ncnn2C1c1ccco1", "note": "(stereo unspecified)", "activation": "-4.4% (inactive)"}
{"smiles": "O=C(COC(=O)C12CC3CC(CC(C3)C1)C2)NCc1ccco1", "activation": "-21.1% (inactive)"}
{"smiles": "CCOC(=O)c1cnc(SCC(=O)NCc2ccco2)nc1N", "activation": "-10.7% (inactive)"}
{"smiles": "COc1ccccc1NC(=O)c1ccc(C)s1", "activation": "48.9% (active)"}
{"smiles": "Cc1cccc(-c2noc(-c3ccc(F)cc3)n2)c1", "activation": "31% (inactive)"}
{"smiles": "COc1ccc(OCCCON2C(=O)c3ccccc3C2=O)cc1", "activation": "-11.1% (inactive)"}
{"smiles": "Cc1ccccc1Nc1nc(N)nc(CN2CCN(c3ccccn3)CC2)n1", "activation": "-2.8% (inactive)"}
{"smiles": "C#CC(C)(C)NC(=O)CSc1nc2c(c(=O)n(C)c(=O)n2C)n1CCCC", "activation": "5% (inactive)"}
{"smiles": "Cn1nnc(NC(=O)CSc2ncn[nH]2)n1", "activation": "-7.4% (inactive)"}
{"smiles": "CC(C)(C)NC(=O)Cn1nnc(-c2ccccc2Cl)n1", "activation": "65.9% (active)"}
{"smiles": "CC(=O)Nc1ccc(NS(=O)(=O)c2cc(C)sc2C)cc1", "activation": "-3% (inactive)"}
{"smiles": "Cc1ccc(S(=O)(=O)C2(S(=O)(=O)c3ccc(C)cc3)CCCC2)cc1", "activation": "36.3% (inactive)"}
{"smiles": "N#CC(=C1SC=CS1)c1nc(-c2ccccc2)cs1", "activation": "59.7% (active)"}
{"smiles": "O=C1CCCC2=C1C(c1cccs1)n1nc(SCc3ccccc3)nc1N2", "note": "(stereo unspecified)", "activation": "-13.1% (inactive)"}
{"smiles": "N#C/C(=C1\\CCCN1)c1nc(-c2ccccc2)cs1", "activation": "6.4% (inactive)"}
{"smiles": "Cn1c(COc2ccc(Cl)cc2)nc2ccccc2c1=O", "activation": "7.3% (inactive)"}
{"smiles": "CCC(CC)c1nnc(NS(=O)(=O)Cc2ccccc2)s1", "activation": "-5.9% (inactive)"}
{"smiles": "CCOc1ccc(-c2nnc(-c3ccco3)o2)cc1", "activation": "-31.6% (inactive)"}
{"smiles": "Oc1ccc(Cl)cc1/C=N/c1nc2ccccc2[nH]1", "activation": "51.7% (active)"}
{"smiles": "O=C(CN1CCOCC1)N1CCCc2c1c(=O)oc1ccc(OCc3ccccc3)cc21", "activation": "-15.9% (inactive)"}
{"smiles": "O=C(NCc1cn2ccsc2n1)Nc1ccc(Cl)cc1", "activation": "10.4% (inactive)"}
{"smiles": "C=CCSc1nc2ccccc2[nH]1", "activation": "6.3% (inactive)"}
{"smiles": "CC(C)(C)c1ccc(C(=O)CSc2ncn[nH]2)cc1", "activation": "54.2% (active)"}
{"smiles": "Cc1cc(NC(=O)c2cc(-c3cccs3)on2)nn1Cc1ccc(Cl)cc1", "activation": "27.5% (inactive)"}
{"smiles": "c1ccc(-n2ncc3c(N4CCCC4)ncnc32)cc1", "activation": "-23.2% (inactive)"}
{"smiles": "Fc1c(F)c(C(F)(F)F)c(F)c(F)c1N1CCN(c2ccc3nnc(C(F)(F)F)n3n2)CC1", "activation": "-6.8% (inactive)"}
{"smiles": "Cc1ccc(C(=O)NC2CCN(C(=O)N3CCOCC3)CC2)cc1", "activation": "-4.3% (inactive)"}
{"smiles": "COCCNC(=O)CN1C(=O)CSc2ncccc21", "activation": "18.9% (inactive)"}
{"smiles": "Cc1ccc(C)c(NC(=O)C2CCCN2C(=O)OC(C)(C)C)c1", "note": "(stereo unspecified)", "activation": "-9% (inactive)"}
{"smiles": "Cc1cc(Cl)c(S(=O)(=O)NCCC(=O)O)cc1OCC(N)=O", "activation": "-22.1% (inactive)"}
{"smiles": "COc1ccccc1-c1cc(C(=O)N2CCCCC2)no1", "activation": "56.5% (active)"}
{"smiles": "O=C(O)C1CCCCC1C(=O)Nc1ccc(Cl)cc1", "note": "(stereo unspecified)", "activation": "-6.2% (inactive)"}
{"smiles": "CC(=O)Nc1cccc(NC(=O)c2c(-c3ccccc3)noc2C)c1", "activation": "-6.7% (inactive)"}
{"smiles": "CCN1C(=O)/C(=C\\N2CCN(c3ccccc3)CC2)SC1=S", "activation": "-18% (inactive)"}
{"smiles": "CC(=O)N1CC2(C)CN(C(C)=O)CC(C)(C1)C2=O", "activation": "-2% (inactive)"}
{"smiles": "CC(C)NS(=O)(=O)c1ccc(NC(=O)c2cccnc2)cc1", "activation": "25.4% (inactive)"}
{"smiles": "COc1ccc(N=Cc2c(O)[nH]c3ccccc23)cc1OC", "activation": "55.7% (active)"}
{"smiles": "CCCCOc1ccc(-c2ncc(C(=O)OCC)c(N)n2)cc1", "activation": "59.3% (active)"}
{"smiles": "CC(C)c1nc2oc3c(N4CCN(C)CC4)ncnc3c2c2c1CCC2", "activation": "13.9% (inactive)"}
{"smiles": "O=C(NC12CC3CC(CC(C3)C1)C2)N1CCCC(CO)C1", "note": "(stereo unspecified)", "activation": "-9.5% (inactive)"}
{"smiles": "O=C(CSCc1cccs1)N1CCCC1", "activation": "22.9% (inactive)"}
{"smiles": "O=C(Nc1ccc(-c2nnc(-c3ccccc3)o2)cc1)C1CCCO1", "note": "(stereo unspecified)", "activation": "32.9% (inactive)"}
{"smiles": "Cn1c(CNC(=O)C(C)(C)C)nc2ccccc21", "activation": "13.9% (inactive)"}
{"smiles": "COc1cc(C(=O)Nc2nccs2)cc(OC)c1OC", "activation": "-15.9% (inactive)"}
{"smiles": "CCc1ccc(N2CC(C(=O)NC3=NCCS3)CC2=O)cc1", "note": "(stereo unspecified)", "activation": "-23.3% (inactive)"}
{"smiles": "O=c1[nH][nH]c(=O)c2cc(N3CCCC3)ccc12", "activation": "1.1% (inactive)"}
{"smiles": "CCOc1ccccc1NC(=O)Nc1cc(OC)ccc1OC", "activation": "-19.1% (inactive)"}
{"smiles": "COc1ccc(C)c2sc(=NC(=O)c3ccc(C#N)cc3)n(C)c12", "activation": "84.6% (active)"}
{"smiles": "O=C(Nc1ccc(Cl)cc1)c1ccsn1", "activation": "59.5% (active)"}
{"smiles": "O=C(NCc1ccccn1)Nc1ccc(F)cc1", "activation": "28.4% (inactive)"}
{"smiles": "CCOC(=O)NCc1ccc2c(c1)OCO2", "activation": "-14.5% (inactive)"}
{"smiles": "COCc1nnc(NC(=O)CS(=O)(=O)Cc2ccccc2)s1", "activation": "-0.8% (inactive)"}
{"smiles": "O=C(Nc1nnc(CCc2ccccc2)s1)C1CCCO1", "note": "(stereo unspecified)", "activation": "0.2% (inactive)"}
{"smiles": "CC(=O)c1nc(N2C(=O)C3CC=C(C)CC3C2=O)sc1C", "note": "(stereo unspecified)", "activation": "1.8% (inactive)"}
{"smiles": "CC(C)C(=O)Nc1cccc(C(=O)Nc2ccc3c(c2)OCO3)c1", "activation": "31.6% (inactive)"}
{"smiles": "Cn1nnc2cc(C(=O)NCCC3=CCCCC3)ccc21", "activation": "18.1% (inactive)"}
{"smiles": "O=c1/c(=C/c2ccc(CNS(=O)(=O)c3ccccc3)o2)sc2n1CCN=2", "activation": "-17.5% (inactive)"}
{"smiles": "CN(C)CCSc1nc(N)c2c3c(sc2n1)COC(C)(C)C3", "activation": "10.3% (inactive)"}
{"smiles": "Cc1cc(O)ccc1-c1cnc2ccccc2n1", "activation": "30.5% (inactive)"}
{"smiles": "O=C(c1cc(-c2cccs2)on1)N1CCCCC1", "activation": "63.4% (active)"}
{"smiles": "CCOC(=O)c1c(NC(=O)c2ccc(Br)o2)sc2c1CCCC2", "activation": "10.7% (inactive)"}
{"smiles": "COc1cc(OC)c(C(=O)NC2CCCCCC2)cc1OC", "activation": "-17% (inactive)"}
{"smiles": "Cc1cccc(NC(=O)c2ccc3ccccc3n2)n1", "activation": "83% (active)"}
